# Assay results published in PubChem BioAssay (NCATS).
# Where “and” joins values, the source holds several entries; their conditions need not be identical. Identical values can stand only once. A number with no mark means an inactive call. Inconclusive results are not listed. Where a call stands in place of a potency, no number is given. Calls of active or inactive are those of the source. Unless noted, calls come from the whole dose curve; as a rule, active = well fitted curve in the direction sought with a large enough effect; inconclusive = small, poorly fitted or top-dose-only effect, or another doubt; inactive = no such curve, though single readings can be large; an effect the other way counts as inactive or inconclusive.
# Experiments:
# [1] = target: Cytochrome P450 3A4 (Homo sapiens) (UniProt P08684); assay: qHTS Assay for Activators of Cytochrome P450 3A4 (AID 885); note: nearly all actives have a fitted effect of over 65% in size
# Outline: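 CYP3A4 activity: Luciferin-PPXE O-dealkylation, 25uM substrate, 200mM KPO4, RT throughout. Read-out is luciferase luminescence; higher values reflect activation.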
# [2] = Confirmation and Secondary Assay for Modulators of Hemoglobin Beta Chain Splicing at IVS2 654 locus (AID 910);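 note: HeLa cells stably carrying EGFP split by mutant beta-globin IVS2-654 intron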
# Outline: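 HeLa cells stably expressing EGFP interrupted by β-globin IVS2-654 intron, seeded overnight in Opti-MEM/2% FCS, then treated 2 days at 37 °C. Restored splicing read as total peak GFP intensity per well by laser scanning cytometry (488 nm excitation, 500–520 nm emission); 500 nM antisense PNA as control.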
# [3] = Confirmation and Secondary Assay for Modulators of Hemoglobin Beta Chain Splicing at IVS2 705 locus (AID 930);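 note: HeLa cells stably expressing the EGFP-705 splicing reporter; GFP fluorescence per well restored by corrected splicing of the IVS2-705 intron in EGFP; series mostly up to about 46 µM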
# Outline: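 Fluorescence gain (488 nm laser, 500-520 nm PMT) reflects restored correct splicing of a mutant IVS2-705 intron inside EGFP in stably transfected HeLa cells after 2-day compound treatment.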
# [4] = target: Cytochrome P450 2D6 (Homo sapiens) (UniProt P10635); assay: qHTS Assay for Inhibitors and Substrates of Cytochrome P450 2D6 (AID 891); note: nearly all actives have a fitted effect of over 60% in size; note: potency is the fitted concentration of half-maximal effect
# Outline: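 Luminescent read-out of luciferin formed by 5 nM human CYP2D6 demethylating 30 uM Luciferin-ME EGE (Km level) over 60 min at room temperature after NADPH regeneration addition. Data normalized to full inhibition by 1.43 uM quinidine.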
# [5] = target: Cytochrome P450 2C19 (Homo sapiens) (UniProt P33261); assay: qHTS Assay for Inhibitors and Substrates of Cytochrome P450 2C19 (AID 899); note: nearly all actives have a fitted effect of over 60% in size; note: potency is the fitted concentration of half-maximal effect
# Outline: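 Signal comes from luciferase acting on luciferin released by CYP2C19-mediated hydroxylation of Luciferin-H EGE, 10uM (KM). Assay mix: 5nM enzyme, 50mM KPO4; 60 min at 37C with NADPH regeneration. Data normalized against 57uM ketoconazole.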
# [6] = qHTS Assay for Identification of Small Molecule Agonists for Hypoxia Response Element Signaling Pathway (AID 914; active = well fitted activation curve with a large enough effect in the signal ratio, with a control signal flat, not every such curve was filed as active; the % refers to the signal ratio); conditions: ME-180 (cervical carcinoma) HRE-bla reporter, beta-lactamase ratio, CoCl2, 17 h; stronger effect = higher value
# Outline: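 A beta-lactamase reporter under hypoxia response element control in ME-180 cells served as the system. Compound titrations plus EC50 CoCl2 ran 17 h at 37 degrees Celsius; AC50 values were fitted from %Activity.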
# Chain of Cytochrome P450 3A4 (Homo sapiens) (P08684 whole entry, looked up): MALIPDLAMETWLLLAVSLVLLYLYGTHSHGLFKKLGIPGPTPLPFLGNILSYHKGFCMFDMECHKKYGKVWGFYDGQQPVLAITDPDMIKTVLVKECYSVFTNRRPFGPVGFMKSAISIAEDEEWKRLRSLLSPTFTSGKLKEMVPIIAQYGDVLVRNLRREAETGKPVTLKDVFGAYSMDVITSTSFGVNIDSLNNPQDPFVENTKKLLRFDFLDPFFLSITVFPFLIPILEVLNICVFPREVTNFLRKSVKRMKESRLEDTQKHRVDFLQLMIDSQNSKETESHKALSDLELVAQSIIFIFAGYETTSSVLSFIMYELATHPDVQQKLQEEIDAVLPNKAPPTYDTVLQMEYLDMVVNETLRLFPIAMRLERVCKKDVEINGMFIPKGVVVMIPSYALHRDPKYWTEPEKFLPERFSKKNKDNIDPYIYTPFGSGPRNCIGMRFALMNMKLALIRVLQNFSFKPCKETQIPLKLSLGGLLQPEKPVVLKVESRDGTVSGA
# Chain of Cytochrome P450 2D6 (Homo sapiens) (P10635 whole entry, looked up): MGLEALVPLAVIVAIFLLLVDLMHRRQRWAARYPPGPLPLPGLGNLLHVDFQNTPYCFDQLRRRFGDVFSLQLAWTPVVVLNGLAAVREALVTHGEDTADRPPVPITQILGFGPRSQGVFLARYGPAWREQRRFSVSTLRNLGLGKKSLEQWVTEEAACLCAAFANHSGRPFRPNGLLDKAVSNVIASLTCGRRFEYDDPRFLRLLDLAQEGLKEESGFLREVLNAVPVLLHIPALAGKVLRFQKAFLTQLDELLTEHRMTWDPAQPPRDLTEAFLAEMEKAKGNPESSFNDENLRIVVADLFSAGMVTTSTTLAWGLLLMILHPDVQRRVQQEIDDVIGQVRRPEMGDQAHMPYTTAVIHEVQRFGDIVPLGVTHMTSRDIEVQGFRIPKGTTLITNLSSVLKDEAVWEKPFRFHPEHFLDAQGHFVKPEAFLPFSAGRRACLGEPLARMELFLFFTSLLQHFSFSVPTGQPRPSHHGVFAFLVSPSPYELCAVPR
# Chain of Cytochrome P450 2C19 (Homo sapiens) (P33261 whole entry, looked up): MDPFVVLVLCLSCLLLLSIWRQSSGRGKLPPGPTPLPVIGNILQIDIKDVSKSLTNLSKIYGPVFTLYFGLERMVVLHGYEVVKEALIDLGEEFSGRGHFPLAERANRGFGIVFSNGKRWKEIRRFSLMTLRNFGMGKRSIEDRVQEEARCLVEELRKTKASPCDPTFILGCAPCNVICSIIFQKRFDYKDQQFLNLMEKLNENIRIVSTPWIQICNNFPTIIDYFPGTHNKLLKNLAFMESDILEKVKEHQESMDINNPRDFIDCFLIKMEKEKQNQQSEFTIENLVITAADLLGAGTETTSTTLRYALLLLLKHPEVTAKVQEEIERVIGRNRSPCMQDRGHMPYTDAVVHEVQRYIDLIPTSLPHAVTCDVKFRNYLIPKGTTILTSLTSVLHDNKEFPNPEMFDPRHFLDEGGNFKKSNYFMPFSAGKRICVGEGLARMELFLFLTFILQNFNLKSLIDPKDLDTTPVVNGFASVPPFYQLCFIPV
smiles,measurement,setting,value
C=CC(C1=CC(=O)C(OC)=C(OC)C1=O)c1ccccc1 (stereo not given),Potency,[1],inactive
same,outcome,[2],inactive
same,outcome,[3],inactive
CC1CCC2C(=O)OC(CO)CN2C1c1ccc(Br)cc1 (stereo not given),"activity change, positive = activation",[1],-46.2% [at 11.4 µM]
same,Potency,[4],inactive
same,Potency,[5],158 nM (active)
C/C(CCN1CCc2nc(-c3ccccc3)c(-c3ccccc3)cc2C1)=N\O[C@@H](C)c1cc(-c2c(C)cc(C)cc2C)no1,"activity change, positive = activation",[1],-63.5% [at 11.4 µM]
same,activation,[6],20.9%
COc1ccc(-c2coc3c(OC)c(OC)cc(O)c3c2=O)cc1,Potency,[1],inactive
same,outcome,[2],inactive
same,outcome,[3],inactive
CCC12C=C(/C=C/c3ccccc3)C(CC)(C1)C(c1ccccc1)CC2=O (stereo not given),"activity change, positive = activation",[1],-32.8% [at 11.4 µM]
same,Potency,[4],inactive
same,Potency,[5],5010 nM (active)
COc1ccc(OC2C(O)COC2/C=C/c2ccccc2)cc1 (stereo not given),"activity change, positive = activation",[1],-47.5% [at 11.4 µM] and -40.4% [at 11.4 µM]
same,Potency,[4],inactive
same,Potency,[5],2000 nM (active)
CNC1CCC(c2ccc(Cl)c(Cl)c2)c2ccccc21 (stereo not given),Potency,[1],inactive
same,outcome,[2],inactive
same,outcome,[3],inactive
CCOC(=O)OCC1OC(C#Cc2ccc(Br)cc2)C=CC1OC(=O)OCC (stereo not given),"activity change, positive = activation",[1],-52.5% [at 11.4 µM]
same,Potency,[4],inactive
same,Potency,[5],inactive
C=CC[C@@H]1C=C[C@@H](O/N=C\C[C@@H]2C=C[C@H](OC(C)=O)[C@H](COC(C)=O)O2)[C@@H](CO)O1,"activity change, positive = activation",[1],-49.3% [at 11.4 µM]
same,activation,[6],4.01%
C/C(CCN1CCCCc2nc(C)c(C)cc21)=N\OC[C@@H](C)[C@H](OCc1ccccc1)C(C)C,"activity change, positive = activation",[1],-49.2% [at 11.4 µM]
same,activation,[6],5.09%
CC1CCC2C(=O)N3C(CCC(C)[C@H]3c3ccccc3Br)C(=O)N2C1c1ccccc1Br (stereo not given in full),"activity change, positive = activation",[1],-55.3% [at 11.4 µM]
same,Potency,[4],3160 nM (active)
same,Potency,[5],inactive
C#CCCCCCCCCCCCC(O)CC(O)COC(C)=O (stereo not given),Potency,[1],inactive
same,outcome,[2],inactive
same,outcome,[3],inactive
COc1cccc([C@@H]2Oc3ccc(OC)cc3/C(=N/O[C@@H](C)c3cc(-c4c(C)cc(C)cc4C)no3)[C@@H]2O)c1,"activity change, positive = activation",[1],-90.1% [at 11.4 µM]
same,Potency,[5],1580 nM (active)
COc1cc(C2c3cc4c(cc3C(O)[C@H]3COC(=O)C23)OCO4)cc(OC)c1OC (stereo not given in full),Potency,[1],inactive
same,outcome,[2],inactive
same,outcome,[3],inactive
CCN1C(=O)[C@H]2[C@H]3[C@H](O)[C@H](O)C/C(=N/O[C@@H](C)c4cn([C@H](CO)Cc5ccccc5)nn4)[C@@H]3CC[C@@H]2C1=O,"activity change, positive = activation",[1],-35.2% [at 11.4 µM] and -33% [at 11.4 µM]
same,activation,[6],1.7%
C[C@@H]1OC2C3=C(C(=O)[C@H]4O[C@@H]4[C@H]3O)[C@@H]1[C@H]1[C@H](C)OC=C3[C@H](O)[C@H]4O[C@H]4/C(=N\OCc4ccccc4)[C@@]321,"activity change, positive = activation",[1],-58.8% [at 11.4 µM]
same,Potency,[5],inactive
CO[C@@H]1COC(=O)C/C=C\[C@H](C)COC(=O)[C@H](Cc2ccccc2)NC(=O)C/C=C\[C@H]1C,"activity change, positive = activation",[1],-56.6% [at 11.4 µM]
same,Potency,[5],2510 nM (active)
CCCCCC(=O)O[C@@]1(C(C)=O)CCC2C3CCC4=CC(=O)CC[C@@]4(C)C3CC[C@]21C (stereo not given in full),Potency,[1],inactive
same,outcome,[2],inactive
same,outcome,[3],inactive
CC(C)CCN1CCc2nc(COc3ccccc3)c3c(c2C1)COC(C)C3 (stereo not given),"activity change, positive = activation",[1],-76.7% [at 11.4 µM]
same,Potency,[4],inactive
same,Potency,[5],inactive
CC(=O)OC[C@@H]1O[C@H](C/C=N\OCC[C@H]2C=C[C@H](OC(C)=O)[C@@H](COC(C)=O)O2)C=C[C@@H]1OC(C)=O,"activity change, positive = activation",[1],-31% [at 11.4 µM]
same,Potency,[5],inactive
COC(=O)C(/C=C/C(C)Cc1cc(Br)cc(OCc2ccccc2)c1OC)OCc1ccccc1 (stereo not given),"activity change, positive = activation",[1],-50.4% [at 11.4 µM]
same,Potency,[4],inactive
same,Potency,[5],inactive
CCC1CN2CCc3cc(OC)c(OC)cc3C2CC1CC1NCCc2cc(OC)c(OC)cc21 (stereo not given),Potency,[1],inactive
same,outcome,[2],inactive
same,outcome,[3],inactive
C=CCc1cccc(C2C(C)CCC3C(=O)N4C(CCC(C)C4c4cccc(CC=C)c4)C(=O)N32)c1 (stereo not given),"activity change, positive = activation",[1],-58.4% [at 11.4 µM]
same,Potency,[5],inactive
CCC[C@@H]1C[C@@]1(CCC)C(NC(=O)OCc1ccccc1)c1ccc(-c2ccccc2)cc1 (stereo not given in full),Potency,[1],inactive
same,Potency,[4],7940 nM (active)
same,Potency,[5],1260 nM (active)
COC(=O)[C@@H]1CC[C@H](C)[C@@H](c2ccc(C)cc2)N1C(=O)c1ccc(/C=N\OC[C@@H]2O[C@H](c3ccccc3)C=C[C@@H]2Oc2ccc(OC)cc2)cc1,"activity change, positive = activation",[1],-30% [at 11.4 µM]
same,Potency,[5],50.1 nM (active)
CC1CCC2C(=O)N3C(CCC(C)[C@H]3c3cccc(N4CCCC4=O)c3)C(=O)N2C1c1cccc(N2CCCC2=O)c1 (stereo not given in full),"activity change, positive = activation",[1],-53.3% [at 11.4 µM]
same,Potency,[4],inactive
same,Potency,[5],inactive
CC(C)CO/N=C1/C[C@@H](O)[C@@H](O)[C@@H]2[C@@H]3C(=O)N(Cc4ccc5c(c4)OCO5)C(=O)[C@H]3CC[C@H]12,"activity change, positive = activation",[1],-96.6% [at 11.4 µM]
same,Potency,[5],3980 nM (active)
C/C=C/OC(=O)NC(c1ccccc1)[C@]1(C(C)=O)CCCC1=O (stereo not given in full),"activity change, positive = activation",[1],-53.9% [at 11.4 µM]
same,Potency,[4],inactive
same,Potency,[5],199 nM (active)
CC1CCC2C(=O)N3C(CCC(C)C3c3ccccc3Br)C(=O)N2C1c1ccc(C#CCN(C)C)cc1 (stereo not given),"activity change, positive = activation",[1],-38.2% [at 11.4 µM]
same,Potency,[4],inactive
same,Potency,[5],inactive
CC(C)=CCC/C(C)=C/CO/N=C1/[C@H]2O[C@@H]2[C@@H](O)[C@H]2[C@H]1CCn1c(=O)n(Cc3cc4c(cc3Cl)OCO4)c(=O)n12,"activity change, positive = activation",[1],-56.5% [at 11.4 µM]
same,activation,[6],3.23%
CC1CCC2C(=O)OC(CN3C(=O)c4ccccc4C3=O)CN2C1c1ccc(Br)cc1 (stereo not given),"activity change, positive = activation",[1],-55.7% [at 11.4 µM]
same,Potency,[5],inactive
CC1(C)CC[C@]2(C(=O)O)C(O)C[C@@]3(C)C(=CCC4[C@@]5(C)CCC(O)C(C)(C)C5CC[C@@]43C)C2C1 (stereo not given in full),Potency,[1],inactive
same,outcome,[2],inactive
same,outcome,[3],inactive
CC(C)c1c(O)ccc2c1CCC1C(C)(C)CCC[C@@]21C (stereo not given in full),Potency,[1],inactive
same,outcome,[2],inactive
same,outcome,[3],inactive
COC(=O)NC(/C(C(=O)OC)=C(\C)NCc1ccccc1)c1ccc2ccccc2c1 (stereo not given),"activity change, positive = activation",[1],-55.9% [at 11.4 µM]
same,Potency,[4],2000 nM (active)
same,Potency,[5],63.1 nM (active)
CO[C@H]1COC(=O)C/C=C\[C@@H](C)COC(=O)[C@@H](OCc2ccccc2)/C=C\[C@@H]1C,"activity change, positive = activation",[1],-63.8% [at 11.4 µM]
same,activation,[6],-3.25%
O=C1[C@@H]2[C@H]3[C@H](O)[C@H](O)C/C(=N/OC[C@@H](O)COCc4ccco4)[C@@H]3CC[C@H]2C(=O)N1c1ccc(F)cc1F,"activity change, positive = activation",[1],-48.8% [at 11.4 µM]
same,Potency,[5],inactive
C=CC(C1=CC(=O)C(OC)=CC1=O)c1ccc(OC)cc1 (stereo not given),Potency,[1],inactive
same,outcome,[2],inactive
same,outcome,[3],inactive
COc1ccc(OC)c(-c2ccccc2/C=N/NS(=O)(=O)c2ccc(C)cc2)c1,"activity change, positive = activation",[1],-59.9% [at 11.4 µM]
same,Potency,[4],inactive
same,Potency,[5],100 nM (active)
COc1ccc(-c2ccc3c(n2)CCCN3C[C@H](O)CN2CCCc3nc(-c4ccc(Br)cc4)ccc32)cc1,"activity change, positive = activation",[1],-31.9% [at 11.4 µM]
same,activation,[6],17.4% and 18.3%
CC(=O)OC[C@@H]1O[C@@H](O/N=C2/C[C@@H](O)[C@@H](O)[C@@H]3[C@@H]4C(=O)N(c5cccc(Oc6ccccc6)c5)C(=O)[C@H]4CC[C@H]23)[C@H](OC(C)=O)[C@H](OC(C)=O)[C@@H]1OC(C)=O,"activity change, positive = activation",[1],-36.6% [at 11.4 µM]
same,Potency,[5],inactive
COC(=O)C/C=C\[C@@H](C)[C@@H](/C=N\O[C@@H](C)CN1CCCc2nc(C)c(C)cc21)NS(=O)(=O)c1ccc(C)cc1,Potency,[4],3160 nM (active)
CCOC(=O)CCN1C(=O)[C@H]2[C@@H]3[C@H](O)[C@H](O)CC(=O)[C@H]3CC[C@H]2C1=O,Potency,[4],inactive
